Molecules are shown by their SMILES. Like-named read-outs stand apart in the source and are kept apart here.

The values that follow come from publication PMC11062922 (Nature Chemical Biology, 2023).

Set-up in all cases: species or system human, MV4-11 + K-562 + COLO205 + SK-N-BE2 + OVCAR-8
One assay has as its system AGK. As to conditions: read-out: apparent Kd; compound concentrations: 100 nM and 1000 nM (sheet 'Samples'), CATDS: 7.7586701088880605E-2; n = 1.
The test system of a further assay is CSNK1D. The settings on record: read-out: apparent Kd; compound concentrations: 100 nM and 1000 nM (sheet 'Samples'), CATDS: 0.14002934621816099; n = 1.
In another assay the test system is CSNK1E. As to conditions: read-out: apparent Kd; compound concentrations: 100 nM and 1000 nM (sheet 'Samples'), CATDS: 9.5278515441506895E-2; n = 1.
The next assay relates to JAK2. As to conditions: read-out: apparent Kd; compound concentrations: 100 nM and 1000 nM (sheet 'Samples'), CATDS: 0.169567440751725; n = 1.
The test system of the next assay is MAPK14. As to conditions: read-out: apparent Kd; compound concentrations: 100 nM and 1000 nM (sheet 'Samples'), CATDS: 0.109512285169825; n = 1.
Another assay deals with MAPK9. The settings on record: read-out: apparent Kd; compound concentrations: 100 nM and 1000 nM (sheet 'Samples'), CATDS: 8.7291809991309394E-2; n = 1.
For a further assay, the system named is MAPKAPK2. The settings on record: read-out: apparent Kd; compound concentrations: 100 nM and 1000 nM (sheet 'Samples'), CATDS: 8.8585007822458595E-2; n = 1.
For another assay, the system named is PKN3. The settings on record: read-out: apparent Kd; compound concentrations: 100 nM and 1000 nM (sheet 'Samples'), CATDS: 8.9898852115076394E-2; n = 1.
The next assay concerns PRKD2. As to conditions: read-out: apparent Kd; compound concentrations: 100 nM and 1000 nM (sheet 'Samples'), CATDS: 9.5055877721236803E-2; n = 1.
A further assay concerns PRKD3. The settings on record: read-out: apparent Kd; compound concentrations: 100 nM and 1000 nM (sheet 'Samples'), CATDS: 9.9429548898697998E-2; n = 1.
A further assay deals with ADRBK1. As to conditions: read-out: apparent Kd, compound concentrations: 100 nM and 1000 nM (sheet 'Samples'), n = 1.
For the next assay, the system named is MAP2K2. As to conditions: read-out: apparent Kd; compound concentrations: 100 nM and 1000 nM (sheet 'Samples'), CATDS: 0.29465532437802699; n = 1.
The subject of a further assay is NNT. As to conditions: read-out: apparent Kd; compound concentrations: 100 nM and 1000 nM (sheet 'Samples'), CATDS: 0.33555608244827101; n = 1.
A further assay relates to FLT4. The settings on record: read-out: apparent Kd; compound concentrations: 100 nM and 1000 nM (sheet 'Samples'), CATDS: 0.144028041300378; n = 1.
In the next assay the test system is MAP4K5. As to conditions: read-out: apparent Kd; compound concentrations: 100 nM and 1000 nM (sheet 'Samples'), CATDS: 0.15363433252833; n = 1.
Another assay has as its system PLK1. The settings on record: read-out: apparent Kd; compound concentrations: 100 nM and 1000 nM (sheet 'Samples'), CATDS: 0.58980024549807997; n = 1.
The next assay concerns SLK. The settings on record: read-out: apparent Kd; compound concentrations: 100 nM and 1000 nM (sheet 'Samples'), CATDS: 0.13817903386438299; n = 1.
A further assay concerns STK10. The settings on record: read-out: apparent Kd; compound concentrations: 100 nM and 1000 nM (sheet 'Samples'), CATDS: 0.15967879525120501; n = 1.
The next assay deals with AKT2. As to conditions: read-out: apparent Kd; compound concentrations: 100 nM and 1000 nM (sheet 'Samples'), CATDS: 4.2627279294918302E-2; n = 1.
A further assay deals with AKT3. The settings on record: read-out: apparent Kd; compound concentrations: 100 nM and 1000 nM (sheet 'Samples'), CATDS: 2.7204551549319601E-2; n = 1.
A further assay has as its system CIT. As to conditions: read-out: apparent Kd; compound concentrations: 100 nM and 1000 nM (sheet 'Samples'), CATDS: 2.7482144104810799E-2; n = 1.
A further assay deals with GSK3A. As to conditions: read-out: apparent Kd; compound concentrations: 100 nM and 1000 nM (sheet 'Samples'), CATDS: 6.2878990302183399E-2; n = 1.
The test system of another assay is GSK3B. The settings on record: read-out: apparent Kd; compound concentrations: 100 nM and 1000 nM (sheet 'Samples'), CATDS: 5.5559924345407602E-2; n = 1.
The test system of another assay is LATS1. The settings on record: read-out: apparent Kd; compound concentrations: 100 nM and 1000 nM (sheet 'Samples'), CATDS: 4.8333915347555698E-2; n = 1.
A further assay has as its system MARK2. As to conditions: read-out: apparent Kd; compound concentrations: 100 nM and 1000 nM (sheet 'Samples'), CATDS: 4.76140671076506E-2; n = 1.
In a further assay the test system is MARK3. As to conditions: read-out: apparent Kd; compound concentrations: 100 nM and 1000 nM (sheet 'Samples'), CATDS: 5.1082901600924303E-2; n = 1.
The next assay relates to MARK4. The settings on record: read-out: apparent Kd; compound concentrations: 100 nM and 1000 nM (sheet 'Samples'), CATDS: 4.9590510521074001E-2; n = 1.
The next assay has as its system PAK4. The settings on record: read-out: apparent Kd; compound concentrations: 100 nM and 1000 nM (sheet 'Samples'), CATDS: 0.104490197523791; n = 1.
A further assay deals with PAK6. As to conditions: read-out: apparent Kd; compound concentrations: 100 nM and 1000 nM (sheet 'Samples'), CATDS: 0.160954118330599; n = 1.
Another assay relates to PKN1. The settings on record: read-out: apparent Kd; compound concentrations: 100 nM and 1000 nM (sheet 'Samples'), CATDS: 6.8915050548370396E-2; n = 1.
Another assay has as its system PRKAA2. The settings on record: read-out: apparent Kd; compound concentrations: 100 nM and 1000 nM (sheet 'Samples'), CATDS: 2.6285000431917799E-2; n = 1.
In another assay the test system is PRKACA. As to conditions: read-out: apparent Kd; compound concentrations: 100 nM and 1000 nM (sheet 'Samples'), CATDS: 4.9144940605522901E-2; n = 1.
In a further assay the test system is PRKAG2. The settings on record: read-out: apparent Kd; compound concentrations: 100 nM and 1000 nM (sheet 'Samples'), CATDS: 2.7426405634362501E-2; n = 1.
Another assay concerns PRKCB. The settings on record: read-out: apparent Kd; compound concentrations: 100 nM and 1000 nM (sheet 'Samples'), CATDS: 2.6716167566890599E-2; n = 1.
In the next assay the test system is PRKCD. As to conditions: read-out: apparent Kd; compound concentrations: 100 nM and 1000 nM (sheet 'Samples'), CATDS: 3.7280479553999199E-2; n = 1.
A further assay concerns PRKCQ. As to conditions: read-out: apparent Kd; compound concentrations: 100 nM and 1000 nM (sheet 'Samples'), CATDS: 2.7638944484762E-2; n = 1.
Another assay relates to PRKG1. As to conditions: read-out: apparent Kd; compound concentrations: 100 nM and 1000 nM (sheet 'Samples'), CATDS: 7.0196377588655406E-2; n = 1.
In another assay the test system is PRKX. As to conditions: read-out: apparent Kd; compound concentrations: 100 nM and 1000 nM (sheet 'Samples'), CATDS: 0.203063152086782; n = 1.
The next assay relates to RPS6KA4. As to conditions: read-out: apparent Kd; compound concentrations: 100 nM and 1000 nM (sheet 'Samples'), CATDS: 3.80124112320347E-2; n = 1.

Consider `OCCn1c(-c2ccncc2)c(-c2ccc(F)cc2)c2ncccc21` [RO1155798-000], for which the potency estimated from few doses in the assay on AGK was 2 µM; in the assay with CSNK1D, 0.582 µM; in the assay with CSNK1E it was 1.19 µM; with JAK2 it was 0.432 µM; in the assay with MAPK14, 0.897 µM; with MAPK9, 1.46 µM. Also, the potency estimated from few doses in the assay with MAPKAPK2 is 1.41 µM; in the assay with PKN3, 1.36 µM; in the assay on PRKD2, 1.2 µM; with PRKD3 it was 1.09 µM.
Regarding `Cc1cc(N2Cc3ccccc3C2)nc(Nc2ccc(S(=O)(=O)N3CCOCC3)cc2)n1.Cl` [GSK1669917A], the values for the potency estimated from few doses in the assay on ADRBK1 (CATDS: 0.38079622737555602), in the assay with MAP2K2 and in the assay on NNT were 1.29 µM, 2.17 µM and 1.64 µM, respectively.
In the case of `COc1cc2ncn(-c3cc(OCc4ccncc4Br)c(C(N)=O)s3)c2cc1OC` [GW854278X], the potency estimated from few doses in the assay on ADRBK1 (CATDS: 0.136000830332002) is 2.2 µM; in the assay on FLT4 it was 1.88 µM; with MAP4K5, 1.59 µM; in the assay with PLK1 it was 0.135 µM; with SLK, 2.1 µM; in the assay with STK10 it was 1.45 µM.
For `CCn1c(-c2nonc2N)nc2c(C#CC(C)(C)O)ncc(OC3CCNCC3)c21.O=C(O)C(F)(F)F` [GSK619487A], the potency estimated from few doses with AKT2 is 0.0915 µM; with AKT3, 1.3 µM; in the assay with CIT, 1.19 µM; in the assay on GSK3A, 0.0269 µM; with GSK3B, 0.038 µM; in the assay with LATS1, 0.0586 µM. The potency estimated from few doses in the assay with MARK2 is 0.0616 µM; in the assay with MARK3, 0.049 µM; in the assay on MARK4, 0.0539 µM; in the assay with PAK4 it was 0.00755 µM; in the assay with PAK6, 0.00274 µM; in the assay with PKN1, 0.0211 µM. The potency estimated from few doses is 1.81 µM in the assay on PRKAA2; 0.0555 µM in the assay with PRKACA; 1.21 µM in the assay on PRKAG2; 1.54 µM in the assay with PRKCB; 0.162 µM in the assay on PRKCD; 1.13 µM with PRKCQ. The potency estimated from few doses in the assay with PRKG1 is 0.0201 µM; in the assay on PRKX, 0.00158 µM; in the assay with RPS6KA4, 0.148 µM.
